Screening data as filed in PubChem BioAssay.
D1 antagonist: Antagonist of Human D 1 Dopamine Receptor: qHTS | HEK293 TREx D1 cells, calcium flux, dopamine EC80; active compounds read low | activity change, negative = inhibition, % at 10 µM | 3.2% of 360,000 active; in the data active = activity change below about -30%
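Calcium flux readout: force-coupled, inducible Hek293 Trex D1 line, cells induced overnight at 30 C with tetracycline, dye-loaded 30–90 min at RT. Antagonism scored against EC80 dopamine challenge given 180 s after compound.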
D1 PAM: Potentiators of Human D1 Dopamine Receptor: qHTS; D(1A) dopamine receptor (Homo sapiens), P21728; potentiation, % at 10 µM; 0.036% of 360,000 active; HEK293 TREx D1 cells, calcium flux, dopamine EC20 potentiation; in the data active = potentiation above about 30%
TRHR enhancer: qHTS for Small Molecule Agonists and Allosteric Enhancers of Human TRH Receptor: Primary Screen for Enhancers | 0.66% of 360,000 active | TRHR cells, fluo-8 calcium fluorescence, EC20 TRH enhancement | enhancement, % at 2 µM | AID 493056, 2011 | Thyrotropin-releasing hormone receptor (Homo sapiens), P34981; in the data active = enhancement above about 30%
Target sequence (P34981 whole entry, looked up): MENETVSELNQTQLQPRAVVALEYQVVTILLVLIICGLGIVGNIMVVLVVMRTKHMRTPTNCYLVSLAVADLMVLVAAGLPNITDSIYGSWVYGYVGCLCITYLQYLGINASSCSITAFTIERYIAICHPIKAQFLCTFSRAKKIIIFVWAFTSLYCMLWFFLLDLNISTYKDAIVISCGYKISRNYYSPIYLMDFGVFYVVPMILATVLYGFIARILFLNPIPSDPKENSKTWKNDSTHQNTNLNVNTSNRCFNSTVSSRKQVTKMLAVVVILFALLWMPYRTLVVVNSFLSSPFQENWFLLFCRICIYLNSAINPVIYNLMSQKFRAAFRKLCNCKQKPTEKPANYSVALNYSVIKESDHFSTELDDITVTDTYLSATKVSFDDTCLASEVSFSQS
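Enhancer read-out: after compound pinning and an initial kinetic agonist-mode read, an EC20 of TRH (10 nM final) was injected and fluo-8 calcium signal (Ex 480/Em 530) followed at 1 s/cycle for 100 cycles in TRHR-expressing cells.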
D1 ag: Allosteric Agonists of the Human D1 Dopamine Receptor: qHTS. HEK293 T-REx D1 cells, calcium flux, agonist mode. activation, % at 2 µM. 1% of 360,000 active
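Inducible HEK293 T-REx D1 cells, force-coupled to calcium signalling, were plated at 4000 cells/well with tetracycline and held overnight at 30 C. After no-wash calcium dye loading, compound-evoked calcium rise over 180 s flagged agonists.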
TRHR agonist: qHTS for Small Molecule Agonists and Allosteric Enhancers of Human TRH Receptor: Primary Screen for Agonists. TRHR cells, calcium flux fluo-8, FDSS agonist mode. Thyrotropin-releasing hormone receptor (Homo sapiens), P34981. 0.18% of 360,000 active. activation, % at 2 µM
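Agonist-mode FDSS calcium read (Ex 480/Em 530, 1 s cycles) in 1536-well TRHR cells with fluo-8 dye, after 10-cycle baseline and 23 nL compound addition; TRH at EC20 (10 nM final) added afterwards for the enhancer phase.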
LDHA block: qHTS assay for inhibitors of human lactate dehydrogenase. L-lactate dehydrogenase A chain (Homo sapiens), P00338. purified LDHA, NADH/diaphorase-resazurin fluorescence; active compounds read low. activity change, % (values are at about 110 or 230 µM). 0.15% of 480,000 active; in the data active = activity change below about -30%
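Human LDH5 at 2 nM final in Tris HCl pH 7.4 with 0.06 mM NADH and 0.2 mM pyruvate, reacted 5 minutes at room temperature. Remaining NADH coupled via diaphorase/resazurin; resorufin fluorescence read at 0 and 20 minutes, normalized to enzyme-free and DMSO wells.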
Large screens that a line does not name were inactive. Compounds with a hit are over-represented: about 3.6% of the library has one in this group of screens. Rule as the data show it, unless noted: active = activation above about 30%; inactive = the rest.

Cc1ccc(NC(=O)Nc2ccccc2CC[N+](=O)[O-])cc1	D1 antagonist -32
CCOC(=O)c1c(C)[nH]c(C)c1S(=O)(=O)N(C)CC(=O)Nc1cc(C)ccc1OC	D1 antagonist -40.1
COc1ccc(C2=C/C(=C\c3ccccc3OC(C)=O)C(=O)O2)cc1	D1 ag 54
N/C(=N\N=C\c1ccc(O)cc1)c1nonc1N	none
CCOc1cc(CNCc2cccs2)ccc1OCC(=O)NC(C)(C)C	none
CCC(=O)Nc1ccc(C(=O)N/N=C/c2cc(Br)c(OC)cc2OC)cc1	D1 antagonist -31
O=C(NCc1ccccc1Br)c1cccc2c1C(=O)c1ccc(N3CCOCC3)cc1S2(=O)=O	D1 ag 37 (no result: LDHA block)
CC(=C/c1ccccc1)/C=N/Nc1ccc([N+](=O)[O-])cc1	none (no result: D1 antagonist, D1 PAM, TRHR enhancer, D1 ag, TRHR agonist)
C=CCNC(=O)CC(=O)N/N=C/c1ccccc1F	TRHR enhancer 32
Cc1cccc(C(=O)NC(=S)NNC(=O)Cc2ccccc2)c1	D1 ag 72
N#Cc1c(-c2ccc(Cl)cc2)ccn2nc(C3CCCCC3)nc12	D1 antagonist -31
Cc1nn(-c2ccccc2)c(Cl)c1C(=O)OC(C)C(=O)Nc1ccc2c(c1)OCO2 (stereo unspecified)	D1 antagonist -71
COC(=O)CC(NS(=O)(=O)c1cccs1)c1ccc2c(c1)OCO2 (stereo unspecified)	D1 antagonist -56
Cc1[nH]c2ccc(C(=O)N(C)CC(=O)NC(C)(C)C)cc2c1C	none (no result: D1 antagonist, D1 PAM, TRHR enhancer, D1 ag, TRHR agonist)
O=C(COC(=O)C1CCCCC1)Nc1ccc(N2CCCCC2)cc1	D1 antagonist -30
Cc1cc2nc(CCl)cc(=O)n2[nH]1	none
CCCCCn1nc(C(=O)Nc2cccc(C(=O)OC)c2)c2ccccc2c1=O	none (no result: D1 antagonist, D1 PAM, TRHR enhancer, D1 ag, TRHR agonist)
CCc1ccc(OCC(=O)Nc2ccc(S(=O)(=O)Nc3ccccn3)cc2)cc1	D1 ag 42
O=C(NC1=NCCS1)c1cccc(S(=O)(=O)N2CCc3ccccc32)c1	none
CCCC(C(=O)NC1CCCC1)N(Cc1cccs1)C(=O)c1snc(C(N)=O)c1N (stereo unspecified)	D1 antagonist -36
COc1ccc(OCCCn2c(CCNC(=O)C3CCCCC3)nc3ccccc32)cc1	none (no result: D1 antagonist, D1 PAM, TRHR enhancer, D1 ag, TRHR agonist)
CCc1ccc2c(c1)-c1ccccc1S(=O)(=O)N2CC(=O)N1CCCCCC1	none (no result: D1 antagonist, D1 PAM, TRHR enhancer, D1 ag, TRHR agonist)
Cc1ccc(-c2nnc(Nc3ccc(F)cc3)c3ccccc23)cc1S(=O)(=O)NC(C)C	D1 antagonist -34
CCCCCCN(C(=O)CCCCCN1C(=O)NC(c2ccccc2)C(C(=O)OCc2ccccc2)=C1C)C(C(=O)NCCCC)c1ccc(OCC(=O)OC)c(C(=O)OC)c1 (stereo unspecified)	D1 antagonist -54.2, D1 ag 38.2 (no result: LDHA block)
CCN(CC)CCCNC(=O)c1ccc2c(c1)N(Cc1c(F)cccc1Cl)C(=O)c1ccccc1S2	D1 ag 45
Cc1c(C(=O)N2CCCC2)oc2c1-c1nn(CC(=O)NCCCN3CCCCC3C)cc1CC2 (stereo unspecified)	none
O=S(=O)(NCc1ccc(F)cc1)c1ccc(Br)cc1Br	D1 antagonist -32
Cc1cc(OCC(=O)OCC(=O)N2CCc3ccccc3C2)ccc1Cl	D1 antagonist -43
COc1ccc(C2NCCc3c2[nH]c2ccccc32)cc1COc1ccc(F)cc1 (stereo unspecified)	D1 ag 77
CCCCCCOc1ccc(/C(C)=N/NC2=NCCN2)cc1	D1 ag 39.1
CC(OC(=O)c1n[nH]c(=O)c2ccccc12)C(=O)Nc1c(F)cccc1F (stereo unspecified)	none (no result: D1 antagonist, D1 PAM, TRHR enhancer, D1 ag, TRHR agonist)
CC(=O)N1CCN(C(=S)Nc2ccc(SC(F)F)cc2)CC1	none
Cc1cc(SCC(=O)N/N=C/c2ccc(O)c(O)c2)nc2ccccc12	none
CSc1sc2ccccc2[n+]1CCCS(=O)(=O)[O-]	none
CCCCn1c(=N)n(CCCOc2ccc(F)cc2)c2ccccc21	D1 ag 79
COc1ccc(NC(=O)C(=O)c2cc(C)n(-c3ccc(C)cc3)c2C)cc1Cl	D1 antagonist -53
COc1ccc(C2NCCc3c2[nH]c2ccccc32)cc1CN1CCc2cc(OC)c(OC)cc2C1C (stereo unspecified)	D1 antagonist -54, D1 ag 36
Cn1c(=O)c2nc(SCC(=O)c3ccccc3)n(C)c2n(C)c1=O	none (no result: D1 antagonist, D1 PAM, TRHR enhancer, D1 ag, TRHR agonist)
